Laboratory results taken from PubChem BioAssay (NCI).
About 79,000 compounds went through this panel and 15% of them were active in at least one assay; those are over-represented in the sample as a whole. Values without a mark were called inactive. Activity calls are given as the source filed them. Cut-off read from the data, not from the text of the source: active = growth inhibition above about 70%; inactive = the rest.

How the values were obtained:
[1] = NCI Yeast Anticancer Drug Screen. Data for the rad50 strain (AID 155);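 note: 0% = growth of vehicle-only cultures of the same strain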; conditions: S. cerevisiae rad50 strain growth inhibition; at 50.0 µM; active compounds read high
Summary of the method: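 A DNA repair-deficient yeast mutant serves as the test organism; compound-induced growth inhibition is calculated against vehicle-treated cells.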

[2] = NCI Yeast Anticancer Drug Screen. Data for the mec2-1 strain (AID 157); conditions: S. cerevisiae mec2-1 strain, at 50.0 µM, active compounds read high
Summary of the method: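 Yeast mec2-1 mutant treated with compound. Readout: growth inhibition vs vehicle controls.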

[3] = NCI Yeast Anticancer Drug Screen. Data for the sgs1 mgt1 strain (AID 161);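 note: 0% = growth of cultures given vehicle only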; conditions: S. cerevisiae sgs1 mgt1 strain, at 50.0 µM, active compounds read high
Summary of the method: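 Genetically altered yeast, compound exposure, growth inhibition relative to vehicle.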

[4] = NCI Yeast Anticancer Drug Screen. Data for the cln2 rad14 strain (AID 165);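 note: 0% = growth equal to vehicle treated cultures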; conditions: S. cerevisiae cln2 rad14 strain, at 50.0 µM, active compounds read high
Summary of the method: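 cln2 rad14 yeast strain; compound exposure; growth inhibition read vs vehicle controls.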

[5] = NCI Yeast Anticancer Drug Screen. Data for the bub3 strain (AID 167); conditions: S. cerevisiae bub3 mutant strain, at 50.0 µM, active compounds read high
Summary of the method: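 Inhibition values come from growth of compound-treated mutant yeast normalised to vehicle-treated controls.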

[6] = NCI Yeast Anticancer Drug Screen. Data for the mlh1 rad18 strain (AID 175); conditions: S. cerevisiae mlh1 rad18 strain growth inhibition; at 50.0 µM; active compounds read high
Summary of the method: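 Yeast w/ defined DNA-repair lesions; compound exposure; growth vs vehicle controls → % inhibition.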

Row | Structure (SMILES) | growth inhibition [1] | growth inhibition [2] | growth inhibition [3] | growth inhibition [4] | growth inhibition [5] | growth inhibition [6]
1 | CCOC(=O)c1cc(C)[nH]n1 | -37.9% | -26.1% | -6.75% | -11.7% | -26.9% | 2.15%
2 | COc1cc(C2c3cc4c(cc3OC(Nc3ccccc3)C2C)OCO4)cc(OC)c1OC (stereo unspecified) | -12.7% | 5.6% | 2.95% | -10.6% | -6.5% | 20.8%
3 | O=C(Nc1nc(C23CC4CC(CC(C4)C2)C3)cs1)c1c(O)c2ccccc2[nH]c1=O | -29.2% | -23.9% | -8.75% | 8.95% | -6.45% | -22.5%
4 | CCOC(=O)c1cc(C)nc2ccc(Br)cc12 | -3.2% | 3.45% | -11.2% | -5.85% | 4.2% | -11.7%
5 | CCCc1cc(=O)n(CCCc2ccccc2)c(=O)n1CCCc1ccccc1 | 10.3% | -8.7% | -8.95% | -36.1% | -3.65% | 16%
6 | Nc1ccccc1C(=O)/C=C/c1c(O)ccc2ccccc12 | 29.6% | 9.5% | 10.2% | 15.9% | 21.1% | 34.3%
7 | c1ccc(C2OCCO2)c(OCCOc2cc(OCCOc3ccccc3C3OCCO3)c(OCCOc3ccccc3C3OCCO3)cc2OCCOc2ccccc2C2OCCO2)c1 | -7.6% | -18.9% | -9.9% | 0.3% | -4.3% | 12.3%
8 | OCC(O)C(O)C(O)C(c1ccc(Cl)cc1)c1ccc(Cl)cc1 (stereo unspecified) | -16.4% | 0.65% | -23% | 5.35% | 2.25% | 35%
9 | CC(C)c1ccc(/C=N\NC(=O)NNC(=O)c2ccccc2)cc1 | -3.05% | -4.25% | 11.6% | -95.8% | -2.85% | -8.25%
10 | [O-]c1c(Cl)c(Cl)c(O[P+](c2ccccc2)(c2ccccc2)c2ccccc2)c(Cl)c1Cl | 99.2% (active) | 99.4% (active) | 99.5% (active) | 97.9% (active) | 99% (active) | 99.2% (active)
11 | C=CCCCCCCCCC(=O)OC | -11.8% | -17.9% | 10.2% | -10.5% | -5.1% | -31.4%
12 | CC(C)(C)Nc1ccc([N+](=O)[O-])cc1[N+](=O)[O-] | 26.4% | -21.9% | 6.6% | 7.95% | 25.2% | -10.7%
13 | O=COCc1ccc(Cl)cc1Cl | 16.9% | -2.75% | -5.65% | 5% | -1.35% | -11.7%
14 | CCNC(=O)C1CC2C=CC1C2 (stereo unspecified) | -1.25% | 2.1% | 4.2% | 12.6% | 3.05% | 1.5%
15 | CCN(CC)c1ccc(N=C2C=C(C(=O)Nc3ccc(S(C)(=O)=O)cc3)C(=O)c3ccccc32)c(C)c1 | -15.8% | -29.5% | 2.55% | 6.6% | -4.2% | -17.2%
16 | Cc1ccc(N(C)C)cc1 | -25.3% | -15.1% | 10.8% | -18.4% | -0.45% | 6.4%
17 | CC(Cc1nc2ccccc2[nH]1)Cc1nc2ccccc2[nH]1 | -7% | 17.4% | 7.1% | 21.4% | 2.3% | 15.6%
18 | O=C(C(=Cn1c(=O)cc[nH]c1=S)C(=O)c1ccccc1)c1ccccc1 | -14.7% | -19.4% | -27.6% | 2.95% | -15.6% | -9.7%

Row | Structure (SMILES) | growth inhibition [1] | growth inhibition [2] | growth inhibition [3] | growth inhibition [4] | growth inhibition [5] | growth inhibition [6]
19 | c1ccc(OB(Oc2ccccc2)Oc2ccccc2)cc1 | 12.2% | 6.65% | -7.25% | -39% | 4.2% | -6.7%
20 | CCN(CC)Cc1cc(Oc2ccc(O)c(CN(CC)CC)c2)ccc1O | 11.1% | 8.5% | 3.65% | -22.7% | 11.6% | -4.4%
21 | O=c1nc(-c2ccccc2)cc(Cc2ccc3ccccc3n2)[nH]1 | 30.1% | 25.8% | 26.1% | -29.8% | 47% | 28.9%
22 | O=c1[nH]c(=O)n(CCCCOc2ccccc2)cc1-c1ccccc1 | 3.75% | 10.2% | 19.6% | 0.7% | 12.1% | 5.9%
23 | Cc1cc2c(c(S(=O)(=O)c3ccc(Cl)cc3[N+](=O)[O-])c1)NCCC2 | 6.4% | 11% | 8.25% | 15.3% | 15.7% | -0.7%
24 | O=c1c2c(oc(=Nc3ccccc3)n1-c1ccccc1)CC1(CCCCC1)C2 | 5.45% | 1.75% | -0.1% | -15.2% | -10.9% | -4.2%
25 | O=C(O)c1c(Br)c(Br)c(Br)c(Br)c1C(=O)Nc1ccc(Cl)cc1C(F)(F)F | 1.35% | 10.1% | 11.1% | -6.55% | 0.3% | 13.3%
26 | CCCCSCCO | -0.65% | -0.2% | -4% | -12.4% | -4.4% | 0.7%
27 | CC1=NN(C(=O)CC(=O)Nc2cccc(Cl)c2)C(=O)C1N=Nc1ccc(S(=O)(=O)c2ccc(N=NC3C(=O)N(C(=O)CC(=O)Nc4cccc(Cl)c4)N=C3C)cc2)cc1 (stereo unspecified) | 36.5% | 15.2% | 23.4% | -1.9% | -25.4% | 22.4%
28 | COc1ccc(CC(N)C(=O)NC2C(CO)OC(n3cnc4c(N)ncnc43)C2O)cc1 (stereo unspecified) | 5.65% | -28.6% | -1.6% | -74.3% | -0.25% | -12.8%
29 | COc1ccc(C(=O)/C=C/c2ccc(OCCSCCCCCCCCCCSCCOc3ccc(/C=C/C(=O)c4ccc(OC)cc4)cc3)cc2)cc1 | -35% | -30.1% | -16.6% | 3.75% | -20.2% | -40.3%
30 | CCCCC(C)NC(=O)c1ccccc1 (stereo unspecified) | 4.3% | 11.3% | -23.8% | -52.5% | -3.8% | 2%
31 | CC(=O)c1ccccc1Cc1cccc2c(Cl)cccc12 | 4.55% | 6.05% | 10.1% | -0.95% | 1.85% | 18.6%
32 | O=c1[nH]c(O)c(/C=N/C(=S)NCc2ccccc2)c(=O)[nH]1 | -41% | -37.9% | -26.1% | 5.9% | -0.55% | -12.3%
33 | Cc1nc2ccccc2c(=O)n1NC(=S)Nc1ccccc1 | -40.9% | -57.1% | -41.5% | 7.85% | -32.4% | -59.5%
34 | O=C(CC1Sc2ccccc2NC1=O)NNc1c(Cl)cc(Cl)cc1Cl (stereo unspecified) | 6.45% | 0.9% | 4% | 17.3% | 0.55% | 33%
35 | CCOC(=O)CCCN1CCC=C(C#N)C1 | 13% | -2.2% | 6.7% | -7.7% | 13% | 7.85%
36 | NC(CSS(=O)(=O)O)=NCC1CC2CCC1C2 (stereo unspecified) | 3.25% | 6.2% | -3.85% | 6.95% | 4.4% | 12.3%
